# Among all 370,000 compounds or so, about 2,800 (0.76%) were called active. The list comes from a sample in which actives are over-represented; it also holds similar structures and randomly drawn compounds. Unmarked numbers belong to inactive results. No stated cut-off is given here; in the data, active means inhibition above about 21%; inactive means the rest.
# Molecular target: E3 ubiquitin-protein ligase UHRF1 (Homo sapiens) (UniProt Q96T88)
# Experiment: UHRF1 methylated DNA binding inhibitors, primary screen, counter-screen for MBD2 inhibitor project, biochemical, TR-FRET, human UHRF1, single concentration (AID 687016);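 further: UHRF1 SRA domain binding a hemimethylated CpG hairpin DNA probe; 0% = median of test compound wells and 100% = reference inhibitor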
# Conditions: UHRF1 binding to methylated oligo, at 4.4 µM, hits give high values
# E3 ubiquitin-protein ligase UHRF1 (Homo sapiens), sequence (Q96T88 whole entry, looked up, the tested form may be a part): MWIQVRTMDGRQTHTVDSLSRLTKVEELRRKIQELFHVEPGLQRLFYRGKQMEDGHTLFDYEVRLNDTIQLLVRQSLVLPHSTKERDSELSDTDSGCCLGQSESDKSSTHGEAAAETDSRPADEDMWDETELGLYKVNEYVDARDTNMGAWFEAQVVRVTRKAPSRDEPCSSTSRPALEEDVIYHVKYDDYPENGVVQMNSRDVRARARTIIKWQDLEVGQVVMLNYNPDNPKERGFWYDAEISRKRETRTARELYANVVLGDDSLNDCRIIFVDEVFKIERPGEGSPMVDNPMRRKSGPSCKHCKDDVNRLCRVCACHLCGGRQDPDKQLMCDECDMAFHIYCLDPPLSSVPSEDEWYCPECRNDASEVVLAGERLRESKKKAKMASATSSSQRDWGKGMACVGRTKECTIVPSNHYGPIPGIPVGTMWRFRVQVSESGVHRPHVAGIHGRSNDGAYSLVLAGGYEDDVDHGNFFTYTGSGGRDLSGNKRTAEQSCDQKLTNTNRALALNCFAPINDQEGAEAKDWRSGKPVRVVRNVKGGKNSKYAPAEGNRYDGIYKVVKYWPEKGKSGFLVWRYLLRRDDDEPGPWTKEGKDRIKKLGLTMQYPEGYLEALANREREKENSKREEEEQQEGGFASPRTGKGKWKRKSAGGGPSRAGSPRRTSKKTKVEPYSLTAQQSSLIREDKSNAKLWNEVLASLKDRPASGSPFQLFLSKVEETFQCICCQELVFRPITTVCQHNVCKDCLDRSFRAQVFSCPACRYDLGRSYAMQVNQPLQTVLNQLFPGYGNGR
row,SMILES,inhibition
1,COC(=O)[C@]12C[C@H](CC(=O)NCCC(C)C)C(=O)N(CCc3ccc(OC)c(OC)c3)C1=C[C@H](C(C)(C)C)O[C@@H]2C,34.2% (active)
2,CCCCN1CCN(C(=O)c2ccc3c(c2)NC(=O)C(C)(C)O3)CC1,0.61%
3,Cc1cc2c(cc1C)N(Cc1ccccc1)C1=NCCCN12,-2.05%
4,Cc1ccc(NC(=O)C2CCCN(S(=O)(=O)c3c(C)noc3C)C2)c(C)c1 (centres undefined),-1.46%
5,COc1ccc(C(=O)OCCN(C)C2CN(Cc3cn(Cc4cccc(C)c4)nn3)S(=O)(=O)C2)cc1OC (centres undefined),13.8%
6,COc1ccc(NC(=O)CN(C)C(=O)c2cc(C)oc2C)cc1,0.64%
7,COc1cc(NC(=O)C2CCCN(S(=O)(=O)c3ccc(C(C)(C)C)cc3)C2)cc(OC)c1 (centres undefined),2.42%
8,O=C(Nc1ccc(Cl)cc1)OCc1cc(-c2ccccc2)on1,2.42%
9,CC(NCc1ccco1)C(=O)N1CCCCC1 (centres undefined),0.03%
10,Cc1ccc(C2=CCN(C)C(=O)N2c2ccc(Cl)cc2)cc1,-4.14%
11,CCN(CC)CCNC(=O)Cn1cnc2sc(C)c(S(=O)(=O)N3CCOCC3)c2c1=O,6.01%
12,C#CCCN([C@H](C(=O)OC)C(C)C)S(=O)(=O)c1ccc(F)cc1Br,-0.78%
13,O=C1Nc2ccccc2OC1CC(=O)N1CCCCCCC1 (centres undefined),-2.05%
14,O=C(CSc1nnc(COc2ccccc2)n1-c1ccc(Cl)cc1)Nc1ccc2c(c1)OCO2,1.16%
15,FC(F)(F)c1cccc(NC(=S)OC2CCC23CCC(c2ccccc2)CC3)c1 (centres undefined),-1.02%
16,C=C(C)C1CC23C(=O)C4(C(=O)c5ccccc5)C[C@@]5(C)CCC(CC2C1(C)C)(C4=O)C35OC (some centres undefined),0.2%
17,C=CCc1cccc2cc(C(=O)Nc3ccc(NC(C)=O)cc3)c(=O)oc12,28.9% (active)
18,O=C(N1CCOCC1)N1CC[C@H]2[C@H](CCCN2Cc2ccc(F)cc2)C1,-1.64%
19,COC(=O)[C@]12C[C@H](CC(=O)NCc3ccccc3)C(=O)N(Cc3ccccc3)C1=C[C@H](COCc1ccccc1)O[C@@H]2C,3.31%
20,Nc1ncnc2c1ncn2C1OC(CO)CC1O (centres undefined),60.9% (active)
21,CCOC(=O)[C@]12CCCC3=C1N(CCC3)C(=O)[C@@H](CC(=O)NCc1cccs1)C2,-1.06%
22,Cc1ccccc1CSc1nnc(CCCCCNC(=O)OC(C)(C)C)o1,0.59%
23,c1ccc(CNCc2ccc(CNCc3ccccc3)cc2)cc1,-2.85%

row,SMILES,inhibition
1,O=C(CSc1nnc(-c2ccccn2)n1-c1ccccc1)Nc1ccc2cn[nH]c2c1,-1.24%
2,COc1ccc(NC(=O)CSc2nnc(Cc3ccccc3)c(=O)n2N)cc1,-3.2%
3,CC(=O)C1(C(=O)Nc2nccs2)CC(c2ccccc2C(F)(F)F)=NO1 (centres undefined),-0.55%
4,COc1ccccc1Cc1c(-c2ccc(Cl)cc2)nc2ccc(Cl)cn12,-0.13%
5,CC(c1ccc(N)cc1)c1cn(C)c2ccccc12 (centres undefined),2.19%
6,C=CCN1C(=O)[C@H](CC(=O)NCCCN2CCCC2=O)[C@@]2(C(=O)OCC)CCCC=C12,1.86%
7,CC(C)c1ccc(C2C(C#N)=C(N)Oc3c2oc(CO)cc3=O)cc1 (centres undefined),-3.69%
8,C=CCc1cccc2cc(C(=O)NC3CCCC3)c(=O)oc12,2.45%
9,CC(C)c1ccc(NC2CCCN(C(=O)c3ccncc3)C2)cc1 (centres undefined),1.9%
10,CCOc1ccccc1NC(=O)C12CC3CC(C1)CC(c1ccc(C)cc1)(C3)C2,2.15%
11,CN(CCc1ccccc1)C(=O)Cn1nc(-c2ccccc2)ccc1=O,1.78%
12,CCOC(=O)/C(=N\Nc1ccccc1Cl)N(C)C1CCS(=O)(=O)C1 (centres undefined),23.3% (active)
13,COC(=O)[C@]12C[C@H](CC(=O)NCc3cccs3)C(=O)N(CCc3ccc(OC)c(OC)c3)C1=C[C@H](C(C)C)O[C@@H]2C1CC1,-0.69%
14,Cc1cc(C)nc(NC(=S)N2CCN(c3ccc(C(F)(F)F)cn3)CC2)c1,-0.11%
15,CCC(C)C(CO)NC(=O)/C=C/[C@H]1O[C@@H](n2cnc3c(NC(=O)c4ccccc4)ncnc32)[C@H](O)[C@@H]1O (some centres undefined),19.7%
16,Cc1ccc(NC(=S)NNC(=O)CSc2nnc(SCc3ccccc3Cl)s2)cc1,-10.8%
17,Cc1ccc(C)c(NC(=O)CCS(=O)(=O)c2ccccc2)c1,5.41%
18,COC(=O)C(C)Oc1ccc2c(-c3cccc([N+](=O)[O-])c3)cc(=O)oc2c1 (centres undefined),-2.28%
19,COC(=O)c1cc(S(=O)(=O)N2CCN(c3ccccc3C)CC2)cn1C,-0.14%
20,CC1CN(CCOc2ccccc2[N+](=O)[O-])CC(C)O1 (centres undefined),0.96%
21,O=C(CCS(=O)(=O)c1ccc(Br)cc1)NCCc1ccc(Cl)cc1,0.15%
22,O=C(c1cccc(C(F)(F)F)c1)N1CC[C@H]2[C@H](CCCN2Cc2cc(F)cc(F)c2)C1,-0.64%
23,COC(=O)c1c(-c2ccc(C)cc2)csc1N,28.4% (active)

row,SMILES,inhibition
1,Cc1cc(NC(=O)COC(=O)COc2ccc(Cl)cc2C)c([N+](=O)[O-])cc1C,23% (active)
2,COC(=O)c1ccc2nc(-c3cccc(Br)c3)c(Cc3ccc(OC)cc3C)n2c1,21.5% (active)
3,COc1ccc(NS(=O)(=O)c2ccc(C)c(C(=O)NCC(c3cccs3)N3CCOCC3)c2)cc1 (centres undefined),3.98%
4,COC1=C[C@H](C(=O)NCCNC(C)=O)[C@H](C)[C@@H](c2ccccc2)CC1=O,-3.81%
5,CCCC1=Nc2cc(C(=O)NCc3ccco3)ccc2Sc2ccccc21,0.66%
6,Cc1ccc(C(=O)OCC(=O)NC2CCCCCCC2)cc1C,0.37%
7,Cc1ccc(-n2c(SCC(=O)Nc3cccc4ccccc34)nnc2-c2ccccn2)cc1,0.12%
8,CCCn1c(NC(=O)C23CC4CC(CC(O)(C4)C2)C3)nc2ccccc21,21% (active)
9,COc1ccc2c(C(C)c3ccc(N)cc3)cn(C)c2c1 (centres undefined),3.85%
10,CC(C)(C)OC(=O)NCc1cc(F)ccc1/C=C/S(=O)(=O)NCCc1ccccc1,0.11%
11,COc1ccc(OC)c(S(=O)(=O)Nc2cccc(-c3ccc4nncn4n3)c2)c1,-0.61%
12,CCCC(C(=O)OCCN(CC)CC)(c1ccccc1)c1ccccc1,0%
13,Fc1ccc2nc(COCc3nc4ccc(F)cc4[nH]3)[nH]c2c1,0.71%
14,CN(C)CCNC(=O)c1ccc(Cl)c2cc3ccccc3nc12,30.7% (active)
15,N#CCC[C@H]1CC[C@]2(CCCN(Cc3ccc(Cl)cc3)C2)O1,3.52%
16,Cc1cc(C)cc(OCC(=O)NCc2cc(C)nc3ccccc23)c1,37.5% (active)
17,COc1ccc2oc(C(=O)NCc3ccco3)c(C)c2c1,-0.64%
18,CCOC(=O)[C@@]12CN(C(=O)OC(C)(C)C)CC=C1N(Cc1ccc(OC)cc1)C(=O)[C@H]2CC(=O)NCc1ccc(OC)c(OC)c1,-2.61%
19,COc1nc(-c2ccc(Cl)cc2)ccc1-c1noc(-c2cccs2)n1,37.1% (active)
20,Cc1c(CN2CCC(C)CC2)c(=O)n(-c2ccccc2)n1C,2.11%
21,O=C(c1ccc(C(F)(F)F)cc1)C1CCCN(C(=O)c2csnn2)C1 (centres undefined),0.31%
22,COc1ccc(CC(=O)Nc2ccc(-c3nnc(-c4ccc(C)cc4)o3)cc2)cc1,22.5% (active)
23,CCOc1cc(N2CCOCC2)c(OCC)cc1NC(=O)C1=NN(c2cccc(C)c2)C(=O)CC1,0.92%

row,SMILES,inhibition
1,C[C@@H]1COc2cccc(N3CCCC3)c2S(=O)(=O)N1C,0.4%
2,CSc1nnc(SCc2nc3sc(C(=O)O)c(C)c3c(=O)[nH]2)s1,32.3% (active)
3,CN(C)S(=O)(=O)c1cccc(C(=O)N/N=C\c2ccco2)c1,-2.24%
4,C=CC1=C(C(=O)O)N2C(=O)[C@@H](NC(=O)/C(=N\OCC(=O)O)c3csc(N)n3)[C@H]2SC1,77.4% (active)
5,COc1ccccc1Cc1c(-c2ccc(F)cc2)nc2ccc(C)cn12,11.5%
6,CCn1c2ccccc2c2cc(NC(=O)CSc3nnc(-c4ccccc4)n3-c3ccc(C)cc3)ccc21,-2.76%
7,COC(=O)CN1C(=O)N/C(=C/c2ccc(OC)c(C)c2OC)C1=O,-4.91%
8,CCCCN1C(=O)C(CC(=O)NCc2cccs2)CC(C(=O)N2CCCCCC2)=C1C (centres undefined),-0.83%
9,COc1ccc(-n2c(COc3ccc(C)cc3)nnc2SCC(=O)Nc2ccc(Oc3ccccc3)cc2)cc1,-5.28%
10,O=C1OC(NC(=O)c2ccccc2)C(N2CCOCC2)=C1Cl (centres undefined),0.02%
11,COC(=O)C1CN(CC(C)C)CCS(=O)(=O)N1Cc1ccc(C)cc1 (centres undefined),1.11%
12,C=C(C)C#CC(Cc1ccccc1)NCC1CC1 (centres undefined),-0.06%
13,COC(=O)c1ccc2nc(-c3ccc(OC)c(OC)c3)c(Cc3ccccc3)n2c1,14.6%
14,CCOc1cc(N2CCOCC2)c(OCC)cc1NC(=O)c1cc(C)nc2ccccc12,23.5% (active)
15,O=C(NCCCc1ccccc1)[C@H](Cc1ccccc1)NC1(C(=O)NCCc2c[nH]c3ccccc23)CCC1,0.93%
16,Cc1ccc(CN2CCCCC(NC(=O)C3CCCCC3)C2=O)cc1 (centres undefined),-1.14%
17,O=S1(=O)c2ccc(N3CCN(Cc4ccccc4F)CC3)cc2Oc2ccccc2CN1Cc1cn(Cc2ccc(Cl)cc2)nn1,3.23%
18,COC(=O)Cc1ccc(OCC(=O)NC2CCCC2)cc1,0.36%
19,CCCCN1C(=O)C(CC(=O)NCc2cccs2)CC(C(=O)N2CCOCC2)=C1C (centres undefined),22.9% (active)
20,CCCCCCCCCOC1OC(CO)C(O)C(O)C1NC(C)=O (centres undefined),53.3% (active)
